The record followed here is PubChem BioAssay AID540333 (Southern Research Specialized Biocontainment Screening …, 2011).

SMILES strings stand for the structures. Hit rate of the full screen: of about 10,000 compounds, about 320 (3.2%) were called active. The list comes from a sample in which actives are over-represented; it also holds similar structures and randomly drawn compounds. A number with no mark means an inactive call. No stated cut-off is given here; in the data, active means CPE inhibition mostly above about 9.1% (no sharp cut-off); inactive means mostly below about 7.2%.

The experiment in a line: Dengue virus cytopathic effect inhibitors, cell-based, CPE readout, HTS (AID 540333). Particulars: Dengue virus CPE inhibition in host cells, at 20 µM; hits give high values. In general terms: Cytopathic effects are the visible damage that an infection or toxin causes in cultured cells.
Take `O=C1[C@@H]2[C@@H]3C[C@@H]([C@H]4ON=C(c5ccc(Cl)cc5Cl)[C@@H]34)[C@@H]2C(=O)N1C1CCCCC1`: the CPE inhibition was 14.8% (active).
For `CCCCC1=CC2=CC(=O)C(C)(OC(=O)CC)C(=O)C2=CN1C1CCCC1` (stereo unspecified), the CPE inhibition was 20.9% (active).
The same measure for `CC(C)CC(=O)NC1(C(F)(F)F)C(=O)N(CC(C)C)C2=C1C(=O)CC(C)(C)C2` (stereo unspecified): “inactive”; for `NS(=O)(=O)c1ccc(NC(=S)NCc2ccccc2Cl)cc1`: 1.7%; for `Cc1cccc(-c2nsc(SCC(=O)NCc3ccc4c(c3)OCO4)n2)c1`: 0.255%.
The same measure for `Cc1ccc(NC(=O)COC(=O)C2(c3ccc(Cl)cc3)CCCC2)cc1`: 10.5% (active); for `N#Cc1ccc(COC(=O)CSc2nnc(N)s2)cc1`: 0.615%.
On to `CC(C)c1ccc(S(=O)(=O)N2CCN(C(=S)NCc3ccco3)CC2)cc1`, for which the CPE inhibition is 13.8% (active).
As for `COc1ccc(CC(=O)Nc2cc3oc4ccccc4c3cc2OC)cc1`, the CPE inhibition was 0.095%.
With `Cc1cc(-c2n[nH]c(=S)n2/N=C/c2ccccc2[N+](=O)[O-])n[nH]1` the figure was 0.73%.
Take `CCOc1ccc(N2C(=O)S/C(=C\c3cccn3C)C2=O)cc1`: the CPE inhibition result was “inactive”.
Regarding `CCC(=O)OC1(C)C(=O)C=C2C=C(CCCC(=O)OC)OC=C2C1=O` (stereo unspecified), the CPE inhibition entry is “inactive”.
`CCOC(=O)c1c(NC(NC(C)=O)C(Cl)(Cl)Cl)sc2c1CCCC2` (stereo unspecified): the CPE inhibition was 13% (active).
Consider `CCCc1nc2c(c(=O)c3ccccc3n2C)c(=O)n1-c1ccc(F)cc1`, for which the CPE inhibition was 1.89%.
As to `CC[C@@]12C(=O)N(c3cccc(Br)c3)C(=O)N1[C@H](c1cccc(C)c1)[C@@H]1C(=O)N(Cc3ccccc3)C(=O)[C@@H]12`, the CPE inhibition was 12.7% (active).
Take `O=C1C(Cc2cccc([N+](=O)[O-])c2)SC(=Nc2ccccc2)N1c1ccccc1` (stereo unspecified): the CPE inhibition is 2.22%.
On to `N#CC1=C(N)Oc2cc(O)c(C=Nc3ccccc3)cc2C1c1ccccc1` (stereo unspecified), for which the CPE inhibition is 5.12%.
With `CNC(=S)N(Cc1cccs1)Cc1cc2cc(OC)c(OC)cc2[nH]c1=O`, the CPE inhibition result is “inactive”.
With `CCC(=O)NC(NC(=S)Nc1ccccc1Br)C(Cl)(Cl)Cl` (stereo unspecified) the figure was 0.015%; with `COc1cc(NS(=O)(=O)c2ccc(Cl)cc2)c(C(=O)O)cc1OC`, 0.06%; with `CCC(=O)N/N=C(\C)CC(=O)Nc1ccc(Cl)cc1`, 0.01%.
Turning to `Cc1ccc(-c2csc3nc(SCC(N)=O)n(Cc4ccccc4)c(=O)c23)cc1`, the CPE inhibition is 12% (active).
For `COc1ccc(-c2csc3ncnc(Oc4ccc5c(C)cc(=O)oc5c4)c23)cc1`, the CPE inhibition result was “inactive”.
With `Cc1ccccc1-c1ccc(C(=O)NCc2ccccc2)o1` the entry was “inactive”; with `COc1ccc2[nH]c(=O)c(CN(Cc3cccs3)C(=S)Nc3cccc(C)c3)cc2c1`, 9.5% (active).
As for `S=C(NCCc1ccccc1)N/N=C/c1ccccc1Cl`, the CPE inhibition was 18.4% (active).
As to `CCN(CC)S(=O)(=O)c1ccc(C)c(NC(=S)NNC(=O)C2CC2)c1`, the CPE inhibition is 0.73%.
Take `COc1cccc(-c2c(-c3cc(OC)cc(OC)c3)n(C)c3ccc(Br)cc23)c1`: the CPE inhibition is 1.34%.
In the case of `COc1cccc(OCCOCCOc2ccc(C)cc2[N+](=O)[O-])c1`, the CPE inhibition entry is “inactive”.
With `Cc1cccc(C)c1NC1=C(Cl)C(=O)OC1OC(C)C` (stereo unspecified) the entry was “inactive”.
`O=C(CSc1nnc(SCc2ccccc2Cl)s1)N/N=C/c1c[nH]c2ccccc12`: the CPE inhibition was 0.645%.
The same measure for `CN(C)c1cccc2c1C(=O)c1ccccc1C2=O`: “inactive”; for `Cc1cc(C(=O)N/N=C/c2cc(Cl)cc([N+](=O)[O-])c2O)c2ccccc2n1`: 0.08%.
The same measure for `CN(C)c1ccc(-c2nc3ccccn3c2/N=C/c2ccc(Br)cc2)cc1`: 14.2% (active).
Take `Cc1ccc(-n2nnnc2SC(C(=O)c2c[nH]c3ccccc23)c2ccccc2)cc1` (stereo unspecified): the CPE inhibition entry was “inactive”.
For `COc1ccc2[nH]c(O)c(N=NC(=N)N)c2c1`, the CPE inhibition was 0.45%.
Consider `CC(Nc1cc(N2CCNCC2)ccc1[N+](=O)[O-])c1ccccc1` (stereo unspecified), for which the CPE inhibition was 0.87%.
For `CN(C)S(=O)(=O)c1cccc(NC(=O)CSc2nc3ccccc3n2-c2ccccc2)c1`, the CPE inhibition was 6.67%.
Turning to `C=CCNC(=O)c1cc(Cl)ccc1[N+](=O)[O-]`, the CPE inhibition entry is “inactive”.
On to `CCc1ccc(OCC(=O)NC(NC(=S)Nc2ccccc2OC)C(Cl)(Cl)Cl)cc1` (stereo unspecified), for which the CPE inhibition was 12.2% (active).
Consider `Cc1ccc2nc(-c3cccc(NS(C)(=O)=O)c3)cc(-c3ccccc3)c2c1`, for which the CPE inhibition was 24.6% (active).
With `COc1ccc(NCc2nnc(SCC(=O)Nc3nc(-c4ccccc4)cs3)n2-c2ccccc2)cc1` the entry was “inactive”; with `CCCCNC(=O)c1cccc2c(=O)c(C)c(-c3ccccc3)oc12`, “inactive”; with `O=C(CCC(=O)N1CCN(S(=O)(=O)c2ccc(Cl)cc2)CC1)Nc1ccc2ccccc2c1`, 11% (active).
With `C/C(=N\Nc1ccc([N+](=O)[O-])cc1)c1ccc(-n2nncc2C)cc1` the entry was “inactive”.
Regarding `Cc1c(N=C2NC(=O)/C(=C/c3ccc(O)cc3)S2)c(=O)n(-c2ccccc2)n1C`, the CPE inhibition was 0.27%.
Consider `Cc1cc(C)cc(NC(=O)C(OC(=O)c2ccc([N+](=O)[O-])o2)c2ccccc2)c1` (stereo unspecified), for which the CPE inhibition is 0.445%.
The same measure for `CCN(CC)S(=O)(=O)c1ccc2oc(C(=O)N3CCc4ccccc4C3)c(C)c2c1`: 0.865%.
Turning to `O=C(COC(=O)C12CC3CC(CC(C3)C1)C2)Nc1ccc([N+](=O)[O-])cc1Br`, the CPE inhibition entry was “inactive”.
With `COC(=O)c1ccc(CNC(=O)COC(=O)CC23CC4CC(CC(Br)(C4)C2)C3)cc1` the entry was “inactive”.
The same measure for `O=C1C2C3C=CC(c4ccccc4)(C2C(=O)N1c1cccc(Cl)c1)C1C(=O)N(c2cccc(Cl)c2)C(=O)C31` (stereo unspecified): 25.2% (active); for `COC(=O)c1c(NC(=O)CC2Sc3ccc(C(F)(F)F)cc3NC2=O)sc(C)c1C` (stereo unspecified): 0.71%.
With `CCn1c(SCC(=O)N/N=C/c2ccc(C)o2)nnc1-c1ccc(C(C)(C)C)cc1`, the CPE inhibition is 0.345%.
On to `Cc1ccc(S(=O)(=O)NN=C2C3CC4CC(C3)CC2C4)cc1[N+](=O)[O-]`, for which the CPE inhibition is 0.27%.
With `CC(=O)c1ccc(N(C(=O)Cn2nnc(-c3ccccc3)n2)C(C(=O)NC2CCCCC2)c2ccccn2)cc1` (stereo unspecified) the figure was 4.29%; with `Cc1ccc(Cl)cc1NC(=O)c1ccc(NC(=O)CCC(=O)O)cc1`, 0.84%.
Regarding `O=C(/C=C/c1ccco1)NC(=S)Nc1nc(-c2ccc(Cl)cc2)cs1`, the CPE inhibition was 1.57%.
Regarding `COc1ccc(C2CC(c3ccccc3)=NN2C(=O)COC(=O)C2CC2)cc1` (stereo unspecified), the CPE inhibition is 1.49%.
For `Cc1cc(C)cc(N(C(=O)Cn2nnc(-c3ccccc3)n2)C(C(=O)NC2CCCCC2)c2ccccn2)c1` (stereo unspecified), the CPE inhibition was 2.08%.
Take `Cc1cc(Br)ccc1SCC(=O)OCC(=O)NC(C)c1ccccc1` (stereo unspecified): the CPE inhibition is 0.13%.
For `Cc1ccc(S(=O)(=O)Nc2cc(=O)[nH]c(SCc3ccccc3Cl)n2)cc1`, the CPE inhibition result was “inactive”.
